Bioassay records as filed in PubChem BioAssay.
Most compounds without a hit are left out; they make up all but 2.8% or so of the library.
Pol kappa inh-1 – qHTS for Inhibitors of Polymerase Kappa; DNA polymerase kappa (Homo sapiens), Q9UBT6; purified Pol kappa, fluorescent DNA synthesis assay, 10 min; Potency, µM (series often up to 107 µM), usual class: inhibitors; 400,000 compounds, 0.53% hits
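Kinetic fluorescence screen: compound preincubated 15 min RT with 10 nM enzyme; 50 nM substrate (final) initiates; reads at 0/10 min.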
POLB inh – qHTS Assay for Inhibitors of DNA Polymerase Beta; P06746; Pol beta primer extension/strand displacement, fluorescence kinetic; Potency, µM (top dose mostly 114 µM), usual class: inhibitors; 340,000 compounds, 1.3% hits; AID 485314, 2010
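Enzyme-only controls used 10 nM Pol beta; buffer lacking enzyme served as negative control. Compound preincubated 15 min, then 50 nM substrate added; 0 and 10 min reads at room temperature.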
POLI inh – qHTS for Inhibitors of Polymerase Iota | DNA polymerase iota (Homo sapiens), Q9UNA4 | Pol iota fluorescent replication assay, 10 min | Potency, µM (highest dose often 115 µM), actives largely listed as inhibitors | 390,000 compounds, 1% hits
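Fluorescent replication assay read twice, at 0 min and 10 min after adding 50 nM (final) substrate. Enzyme (10 nM) and compounds were first incubated 15 min at room temperature; enzyme-free buffer wells were negative controls.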
Pol eta inh-1 – qHTS for Inhibitors of Polymerase Eta | DNA polymerase eta (Homo sapiens), Q9Y253 | recombinant Pol eta, fluorescent DNA replication assay | Potency, µM (series often up to 114 µM), most hits filed as inhibitors | 390,000 compounds, 1.2% hits
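Fluorescent replication assay: 50 nM final substrate added after a 15 min room-temperature compound preincubation with 10 nM enzyme. Signal taken at 0 min and again at 10 min.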
PI5P4K alpha inh – qHTS for Inhibitors of phosphatidylinositol 5-phosphate 4-kinase (PI5P4K); PI5P4Kalpha enzyme, ADP-Glo luminescence, 60 min; active compounds read low; max response, %; 330,000 compounds, 1.2% hits; AID 652105, 2013; active = max response of -50% or lower; inconclusive = between -30% and -50%; inactive = -30% or higher; also: value at the top dose of about 77 µM
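Single end-point luminescence (ADP-Glo) quantified ADP from PI5P4Kalpha turnover; ATP 5 microM final, 1 h at RT, 0.1% CHAPS and 0.28 mM EGTA in HEPES pH 7.4.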
PI4K2A block – qHTS for small molecular inhibitors of PI4K2A; Phosphatidylinositol 4-kinase type 2-alpha (Homo sapiens), Q9BTU6; purified PI4K2A, ADP-Glo luminescence, 1 h; active compounds read low; activity change, negative = inhibition, % at 76.9 µM; 420,000 compounds, 0.13% hits; AID 1346378, 2018; in the data active = activity change below about -50%; inconclusive = mostly about -30% to -49%
Target sequence (Q9BTU6 whole entry, looked up): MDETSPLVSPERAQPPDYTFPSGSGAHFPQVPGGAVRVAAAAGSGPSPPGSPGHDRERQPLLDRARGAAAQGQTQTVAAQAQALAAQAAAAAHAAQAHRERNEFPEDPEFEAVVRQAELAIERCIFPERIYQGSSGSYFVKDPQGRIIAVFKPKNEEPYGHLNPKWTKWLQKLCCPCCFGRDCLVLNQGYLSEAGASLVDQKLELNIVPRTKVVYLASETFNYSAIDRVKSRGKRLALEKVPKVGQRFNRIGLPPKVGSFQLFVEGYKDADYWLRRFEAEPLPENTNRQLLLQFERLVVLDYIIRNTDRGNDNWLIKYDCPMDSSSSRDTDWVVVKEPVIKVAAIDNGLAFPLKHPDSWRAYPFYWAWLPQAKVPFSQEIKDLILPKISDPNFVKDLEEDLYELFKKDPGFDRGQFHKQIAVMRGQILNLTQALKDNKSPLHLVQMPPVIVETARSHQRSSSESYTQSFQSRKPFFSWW
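ADP-Glo luminescence measured ADP generated by PI4K2A enzyme (4 ug/mL before mixing) with 1.2 mM PI substrate (pre-mix) and 300 microM ATP (pre-mix). Tris pH7.5 buffer with MgCl2, Triton X-100; 1 h reaction at ambient temperature.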
PGK validate – qHTS for inhibitors of Phosphogylcerate Kinase: Hit Validation Screen; Potency, µM (titrated, usually from 57.5 µM), actives largely listed as inhibitors; TbPGK coupled GAPDH assay, Kinase-Glo luminescence; 500 compounds, 79% hits; shares compounds with Pol kappa inh-1; also: nearly all actives have a fitted effect of over 65% in size
Pol iota confirm – qHTS for Inhibitors of Polymerase Iota: Confirmatory Assay for Cherry-picked Compounds; shares compounds with Pol kappa inh-1; Pol iota primer extension, TAMRA/BHQ fluorescence; Potency, µM, hits mostly inhibitors; 1,500 compounds, 77% hits; AID 720496, 2013
Pol kappa inh-2 – qHTS for Inhibitors of Polymerase Kappa: Confirmatory Assay for Cherry-picked Compounds; shares compounds with Pol eta inh-1; purified Pol-kappa, fluorescent strand-displacement substrate; Potency, µM, hits mostly inhibitors; 920 compounds, 76% hits
Pol eta inh-2 – qHTS for Inhibitors of Polymerase Eta: Confirmatory Assay for Cherry-picked Compounds | shares compounds with Pol eta inh-1 | Pol eta primer extension, TAMRA/BHQ fluorescence, 10 min | Potency, µM, usual class: inhibitors | 2,600 compounds, 64% hits | AID 720502, 2013
ADP-Glo interf – qHTS for Inhibitors of PI5P4K: ADP-Glo counter assay | shares compounds with PI5P4K alpha inh | ADP-Glo detection counter-screen, luciferase luminescence, no enzyme | Potency, µM (series often up to 76.9 µM), hits mostly inhibitors | 1,100 tested, under 10 active
Of the large screens only hits and unclear results are named; the others gave an inactive call (follow-up assays come after a bar, where shown). Unless noted, calls follow the shape of the dose curve; as a rule, active = well fitted curve in the direction sought with a large enough effect; inconclusive = small, poorly fitted or top-dose-only effect, or another doubt; inactive = no such curve, though single readings can be large; an effect the other way counts as inactive or inconclusive.

O=C(O)c1cc(/C=C/C(=O)c2cc(F)ccc2O)c2c(c1)COCO2	Pol kappa inh-1 inconclusive, POLB inh inconclusive, POLI inh 14µM, Pol eta inh-1 22µM | Pol iota confirm 67 | Pol eta inh-2 48
CCOc1cc(/C=N/Nc2ncnc(Cl)c2N)ccc1O	POLB inh inconclusive
O=C1Nc2ccccc2S/C1=C/c1cccs1	none
C=CCN1[C@H](CO)[C@H](c2ccccc2)[C@@H]1C#N	none (no result: Pol kappa inh-1, POLB inh, POLI inh, Pol eta inh-1, PI5P4K alpha inh)
O=C(O)c1cc(N2N=C(C(F)(F)F)/C(=C/C=C/c3ccco3)C2=O)ccc1Cl	Pol kappa inh-1 1.1µM, POLB inh 0.63µM, POLI inh 1.1µM, PI5P4K alpha inh -93, PI4K2A block -67 | PGK validate 0.58µM | Pol iota confirm 0.75 | Pol kappa inh-2 0.12 | Pol eta inh-2 0.67
Cc1ccc(C)c(S(=O)(=O)Nc2ccc3oc(C)c(C(=O)O)c3c2)c1	Pol kappa inh-1 79.4µM, POLB inh 8.91µM, POLI inh 14.1µM, Pol eta inh-1 10µM, PI5P4K alpha inh -95.1 | Pol iota confirm 33.6 | Pol eta inh-2 26.9 | ADP-Glo interf inactive
CCCCCCCCCC[n+]1cc(Br)cc(Br)c1	none (no result: POLB inh, Pol eta inh-1, PI5P4K alpha inh, PI4K2A block)
CCOc1cccc(CNCCO)c1OCc1ccc(Cl)cc1Cl	none
CCCCNC(=O)c1cc2cccc([N+](=O)[O-])c2[nH]1	none
CN(C)CCNC(=O)c1cccc2nc3cccc(F)c3nc12	Pol kappa inh-1 inconclusive, POLI inh 89µM, Pol eta inh-1 inconclusive (no result: POLB inh) | Pol iota confirm 42 | Pol kappa inh-2 17
Cc1cccc(NC(=O)Cn2c(O)c(N=NC(=O)c3ccccc3O)c3ccccc32)c1	POLB inh 15.8µM, Pol eta inh-1 44.7µM | Pol iota confirm 47.4 | Pol eta inh-2 inconclusive
O=C(COC(=O)Cc1cccc(C(F)(F)F)c1)NCc1ccco1	Pol kappa inh-1 44.7µM, POLI inh inconclusive, Pol eta inh-1 5.01µM, PI5P4K alpha inh inconclusive (no result: POLB inh) | Pol iota confirm 59.7 | Pol kappa inh-2 23.8 | Pol eta inh-2 30.1
COc1ccc(-c2csc(/C(C#N)=C\c3ccc(O)c([N+](=O)[O-])c3)n2)cc1OC	PI5P4K alpha inh inconclusive
Cc1[nH]n(-c2ccccc2)c(=O)c1C(C[N+](=O)[O-])c1ccccc1Cl (stereo not drawn)	none
CSc1nsc(/C=C/Nc2ccc(F)cc2F)c1C#N	none
O=C1CCCC2=C1C(c1ccc(O)c(O)c1)Nc1ccc3ncccc3c12 (stereo not drawn)	Pol kappa inh-1 40µM, POLB inh 11µM, POLI inh 13µM, Pol eta inh-1 35µM, PI5P4K alpha inh inconclusive | Pol iota confirm inconclusive | Pol eta inh-2 inconclusive
Cc1ccc(C(=O)Nc2nnc(CC(=O)N/N=C/c3ccc(O)c(O)c3)s2)cc1	Pol kappa inh-1 inconclusive, POLB inh 3.5µM, POLI inh inconclusive, Pol eta inh-1 3.5µM, PI5P4K alpha inh -58 | PGK validate 4.1µM | Pol iota confirm 9.5 | Pol eta inh-2 17
Cc1ccc(S(=O)(=O)Oc2ccc(/C=C3\C(=N)N4N=C(S(C)(=O)=O)SC4=NC3=O)cc2)cc1	POLB inh inconclusive, POLI inh 16µM, Pol eta inh-1 20µM, PI5P4K alpha inh -57 | Pol iota confirm inconclusive | Pol eta inh-2 76
Oc1ccc(NCc2cccc(OCc3ccccc3)c2)cc1	POLI inh inconclusive, PI4K2A block inconclusive
CN(C)c1ccc(/C=N/NC(=O)c2ccc3c(c2)OCCO3)cc1	none
CC1(C)CCC(c2ccc(Cl)cc2)=C(CN2CCN(c3ccc(C(=O)NS(=O)(=O)c4ccc(N[C@H](CCN5CCOCC5)CSc5ccccc5)c(S(=O)(=O)C(F)(F)F)c4)cc3)CC2)C1	Pol kappa inh-1 45µM, POLI inh 40µM (no result: POLB inh, Pol eta inh-1, PI5P4K alpha inh, PI4K2A block) | Pol iota confirm 67 | Pol kappa inh-2 inconclusive | Pol eta inh-2 inconclusive
CCC(=O)OC1(C)C(=O)C2=COC(c3ccc(OC)cc3)=CC2=C(Br)C1=O (stereo not drawn)	Pol kappa inh-1 inconclusive, POLB inh inconclusive, POLI inh inconclusive, Pol eta inh-1 44.7µM, PI5P4K alpha inh -72.2, PI4K2A block inconclusive | PGK validate 20.6µM | ADP-Glo interf inactive
Cc1cccc(Cn2cc(COC(=O)N3CCCC3)nn2)c1	none (no result: Pol kappa inh-1, POLB inh, POLI inh, Pol eta inh-1, PI5P4K alpha inh)
Cc1cc(C)c2nc(-c3ccccn3)cc(C(=O)Nc3ccc(S(=O)(=O)Nc4onc(C)c4C)cc3)c2c1	Pol kappa inh-1 inconclusive, POLB inh inconclusive, POLI inh 8.91µM, Pol eta inh-1 8.91µM, PI5P4K alpha inh -66.0 | Pol iota confirm 21.2 | Pol eta inh-2 8.49 | ADP-Glo interf inactive
O=C(COC(=O)c1cncc(Br)c1)NCc1ccc(F)cc1	none
COc1cccc(-n2c(C)nc3c(cnn3-c3ccc(C)c(C)c3)c2=O)c1	none (no result: PI5P4K alpha inh)
